Compound activity as filed in PubChem.
AmpC no deterg: inhibitors of E. coli AmpC beta-lactamase without detergent; 0.52% of 330,000 active; Potency, µM (highest dose often 57.1 µM), most hits filed as inhibitors; AmpC nitrocefin hydrolysis, absorbance 480 nm, 0.0001% Triton; P00811; AID 485341; also: nearly all actives have a fitted effect of over 20% in size
Target sequence (P00811 whole entry, looked up): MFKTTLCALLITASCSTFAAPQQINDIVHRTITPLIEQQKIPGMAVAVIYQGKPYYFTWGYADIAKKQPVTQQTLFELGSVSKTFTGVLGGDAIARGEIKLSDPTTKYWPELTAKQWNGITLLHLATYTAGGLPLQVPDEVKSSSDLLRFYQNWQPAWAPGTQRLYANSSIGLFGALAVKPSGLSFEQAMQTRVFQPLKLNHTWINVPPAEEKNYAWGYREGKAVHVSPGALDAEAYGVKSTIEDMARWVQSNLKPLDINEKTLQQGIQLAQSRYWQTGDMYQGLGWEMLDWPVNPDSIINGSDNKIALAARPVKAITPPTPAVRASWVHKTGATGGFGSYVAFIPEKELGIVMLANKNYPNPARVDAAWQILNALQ
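20 mM phosphate pH 7.0 + 0.01% (detergent screen) or 0.0001% Triton X-100; 5.3 nM AmpC reagent; cpd preinc 15 min RT; nitrocefin (800 uM stock) to start; A480 q20 s × 4 min; Activity was normalised to no-enzyme and no-compound control wells.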
AmpC detergent: blocks E. coli AmpC beta-lactamase in detergent assay; P00811; 0.041% of 370,000 active; AID 485294; AmpC hydrolysis of nitrocefin, absorbance 480 nm, 0.01% Triton; Potency, µM (highest dose often 114 µM), usual class: inhibitors; also: nearly all actives have a fitted effect of over 25% in size
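AmpC (5.3 nM in the dispensed reagent) in 20 mM phosphate pH 7.0 with 0.01% (detergent screen) or 0.0001% Triton X-100 was preincubated with compounds for 15 min at room temperature. Nitrocefin was then added from an 800 uM solution, and hydrolysis was followed at 480 nm.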
Sm TGR inh: blocks Schistosoma mansoni thioredoxin glutathione reductase. purified TGR, DTNB reduction, TNB absorbance 405 nm. AID 485364. Potency, µM (series often up to 114 µM), most hits filed as inhibitors. 3% of 360,000 active; also: nearly all actives have a fitted effect of over 60% in size
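Kinetic colorimetric format: TGR-catalysed, NADPH-driven DTNB reduction monitored via TNB absorbance. Enzyme dispensed at 20 nM; compound exposure 15 min at room temperature before reaction start.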
Of the large screens only hits and unclear results are named; the others gave an inactive call. Only some compounds are listed: those with a hit (about 3.3% of all), similar ones and a draw of the others. Calls follow the shape of the dose curve; as a rule, active = well fitted curve in the direction sought with a large enough effect; inconclusive = small, poorly fitted or top-dose-only effect, or another doubt; inactive = no such curve, though single readings can be large; an effect the other way counts as inactive or inconclusive.

C/C=C\C=C/C(=O)Nc1cccc(C2=NOC3(C2)C[C@@H](C(N)=O)N(C(=O)/C=C/C=C\C)C3)c1 (stereo partly drawn)	Sm TGR inh inconclusive
CCCCn1c(SCC(=O)Nc2ccc(OC)cc2)nc2ccc(N3CCOCC3)cc2c1=O	Sm TGR inh 28µM
Cc1nc2c(-c3ccccc3)c(C)nn2c(C)c1CCC(=O)NCc1ccc(F)cc1	none (no result: AmpC no deterg)
O=C(CN1CCCCCCC1)N/N=C/c1ccc([N+](=O)[O-])o1	Sm TGR inh 14µM
CCN(C(=O)CCc1nc(-c2ccc(C)cc2)no1)c1cccc(C(F)(F)F)c1	none (no result: AmpC no deterg)
CCOc1ccc(C(=O)CC(NCc2cccs2)C(=O)O)cc1 (stereo not drawn)	Sm TGR inh 6.31µM
C[C@@H](NC(=O)[C@@H]1Cc2ccccc2CN1C(=O)OC(C)(C)C)C(=O)NCc1ccco1	none
COc1ccc2c(c1)c1c(c(=O)n(-c3ccc(OC)c(OC)c3)c(=O)n1Cc1ccccc1F)n2C	none (no result: AmpC no deterg)
O=C(CSc1nnc(SCC(=O)c2ccco2)s1)c1ccco1	Sm TGR inh 40µM
CCCCn1c(SCC(=O)NCc2ccco2)nc2ccc(N3CCOCC3)cc2c1=O	Sm TGR inh 28µM
COc1ccc(OC)c(NC(=O)CN(C)S(=O)(=O)c2ccc(C(=O)N3CCOCC3)s2)c1	AmpC detergent inconclusive (no result: AmpC no deterg)
C/C=C\C=C/C(=O)Nc1cccc(C2=NOC3(C2)C[C@@H](C(N)=O)N(C(=O)/C=C/CC)C3)c1 (stereo partly drawn)	Sm TGR inh 1.8µM
COc1ccc(N2CCN(CC(O)COc3ccc(C(C)C)c(C)c3)CC2)cc1 (stereo not drawn)	none (no result: AmpC no deterg)
Cc1ccc(CN2CCNC(=O)C2CC(=O)N(C)C2CCCCC2)cc1 (stereo not drawn)	Sm TGR inh 45µM
COc1ccc(CC(=O)NCCS(=O)(=O)N2CCN(c3ccccc3F)CC2)cc1OC	none (no result: AmpC no deterg)
CCN(CC)C(=O)CC(c1ccccc1)c1ccco1 (stereo not drawn)	Sm TGR inh inconclusive
COc1ccc(/C=C2\Oc3cc(OCC(N)=O)ccc3C2=O)cc1OC	none
COc1cccc(CNC(=O)CSc2ncc3c(n2)-c2cc(Cl)ccc2N(C)S3(=O)=O)c1	none (no result: AmpC no deterg)
CC1(C)Cc2c(C#N)c(N)n(-c3ccccc3)c(=S)c2CO1	none
Cc1ccc(-n2nc(C)c3c2OC(N)=C(C#N)C3c2ccoc2)cc1 (stereo not drawn)	Sm TGR inh inconclusive
COc1nc(N)c(S(=O)(=O)c2ccccc2)cc1C#N	none
C#CCOCCOCCOCCNc1nc(N2CCN(C(=O)[C@H](CCC(=O)O)n3cc(C(N)CO)nn3)CC2)nc(N2CCN(C(=O)[C@H](CCC(=O)O)n3cc(C(N)[C@H](C)CC)nn3)CC2)n1 (stereo partly drawn)	Sm TGR inh 28µM
CCOc1ccc(C(=O)CC(C(=O)O)N2CCN(Cc3ccccc3)CC2)cc1 (stereo not drawn)	Sm TGR inh 7.94µM
CCCCn1c(SCC(=O)NCc2ccccc2)nc2ccc(N3CCOCC3)cc2c1=O	none
Cc1ccc(N2C(=O)/C(=C/c3ccc(CN(CCC#N)S(C)(=O)=O)o3)C(=O)NC2=S)cc1C	Sm TGR inh 3.2µM
O=C1CC(SCc2nc3ccccc3[nH]2)C(=O)N1c1cccc(F)c1 (stereo not drawn)	Sm TGR inh inconclusive
COc1ccc(OC)c2sc(NNC(=O)COc3ccccc3)nc12	none
COc1cc(NC(=O)CC(c2ccc(C)cc2)N2Cc3ccccc3C2=O)cc(OC)c1 (stereo not drawn)	none (no result: AmpC no deterg)
COc1cc2c(=O)c(S(=O)(=O)c3ccc(F)cc3)cn(Cc3ccc(Cl)cc3)c2cc1OC	none (no result: AmpC no deterg)
COc1ccc(S(=O)(=O)Nc2cc(S(=O)(=O)c3ccccc3)c(O)c(C)c2C)cc1	Sm TGR inh inconclusive (no result: AmpC no deterg)
CC(C)N(Cc1ccccc1)C(=O)C1CCCN(c2ncnc3onc(-c4ccc(F)cc4)c23)C1 (stereo not drawn)	none (no result: AmpC no deterg)
O=C(CCN1CCN(c2ccccc2)CC1)N/N=C/c1ccc(O)c(O)c1O	none (no result: Sm TGR inh)
Cc1nc(NS(=O)(=O)c2ccccc2)sc1NC(=O)Nc1ccccc1	none (no result: Sm TGR inh)
COc1ccc(N2CCN(C(CNC(=O)C(=O)NCc3ccc(F)cc3)c3cccnc3)CC2)cc1 (stereo not drawn)	none (no result: AmpC no deterg)
CCN1C=C(Cc2cccs2)C2=C(C1)C(c1cccs1)C(C#N)=C(N)O2 (stereo not drawn)	Sm TGR inh 22µM
O=C(CS(=O)(=O)c1ccccc1)c1ccc2c(c1)OCCO2	Sm TGR inh inconclusive
COc1ccc(C(=O)NCC(c2ccc(N(C)C)cc2)N2CCc3ccccc32)cc1OC (stereo not drawn)	none (no result: AmpC no deterg)
Cc1ccc(CNC(=O)c2cc3c(=O)n(C)c4ccccc4c3n2C)cc1	AmpC detergent inconclusive
O=C1NC(=O)C(=Cc2cccc(OCCOc3ccccc3)c2)C(=O)N1	Sm TGR inh 11µM
Cc1ccc2oc3c(c(=O)c2c1)C(c1ccc(O)cc1)N(c1nc(C)c(C)s1)C3=O (stereo not drawn)	none (no result: AmpC no deterg)
COc1ccc2oc(=O)c(C(=O)N3CCN(C(=O)c4ccco4)CC3)cc2c1	Sm TGR inh 40µM
Cc1ccc(-n2nc3c(=O)n(CC(=O)NCc4ccco4)nc(C)c3c2C)cc1	none (no result: AmpC no deterg)
O=C(CCS(=O)(=O)c1ccc2c(c1)NC(=O)CS2)NCCc1ccccc1	AmpC detergent inconclusive, Sm TGR inh 32µM
COc1ccccc1NC(=O)CN1C(=O)C2(SCC(=O)N2c2ccc(C)c(C)c2)c2ccccc21 (stereo not drawn)	none (no result: AmpC no deterg)
O=C(CCl)N(c1ccccc1)c1c[nH]c2ccccc12	Sm TGR inh 3.2µM
O=c1c2ccccc2nc(SCc2ccccc2)n1Cc1ccco1	Sm TGR inh 28µM
